The list is not random: actives were taken first. Their share in the collection is about 10%.
G9a block – inhibitors of human histone lysine methyltransferase G9a; Q96KQ7; G9a H3K9 monomethylation, AlphaScreen, 2 h; Potency, µM (series often up to 102 µM), inactives show at the highest dose activity, negative = inhibition, most hits filed as inhibitors; 350,000 compounds, 8.8% hits; also: potency is read from the fitted curve at half-maximal effect; nearly all actives have a fitted effect of over 75% in size
Target sequence (Q96KQ7 913-1193 limits assumed): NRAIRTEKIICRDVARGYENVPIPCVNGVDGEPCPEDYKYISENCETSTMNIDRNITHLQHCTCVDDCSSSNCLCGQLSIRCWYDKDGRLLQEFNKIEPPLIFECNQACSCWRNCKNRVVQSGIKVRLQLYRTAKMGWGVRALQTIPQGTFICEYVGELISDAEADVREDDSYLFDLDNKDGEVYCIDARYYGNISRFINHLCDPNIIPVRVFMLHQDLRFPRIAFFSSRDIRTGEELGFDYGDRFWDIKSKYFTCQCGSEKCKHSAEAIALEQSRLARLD
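Chemiluminescent proximity detection of H3K9 monomethylation, read after 10 min bead incubation in the dark. Reaction: 20 nM G9a, 500 nM biotin-H3K9 peptide, 20 uM SAM cofactor, 2 h, room temperature, following 15 min enzyme-compound preincubation.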
VDR inh – vitamin D3 receptor (human) inhibition. 400,000 compounds, 0.93% hits. AID 504847. VDR-SRC2-3 peptide fluorescence polarization, 2 h. Potency, µM, for inactives: max response, negative = inhibition, hits mostly inhibitors; also: potency is read from the fitted curve at half-maximal effect
Target sequence (P11473 whole entry, looked up): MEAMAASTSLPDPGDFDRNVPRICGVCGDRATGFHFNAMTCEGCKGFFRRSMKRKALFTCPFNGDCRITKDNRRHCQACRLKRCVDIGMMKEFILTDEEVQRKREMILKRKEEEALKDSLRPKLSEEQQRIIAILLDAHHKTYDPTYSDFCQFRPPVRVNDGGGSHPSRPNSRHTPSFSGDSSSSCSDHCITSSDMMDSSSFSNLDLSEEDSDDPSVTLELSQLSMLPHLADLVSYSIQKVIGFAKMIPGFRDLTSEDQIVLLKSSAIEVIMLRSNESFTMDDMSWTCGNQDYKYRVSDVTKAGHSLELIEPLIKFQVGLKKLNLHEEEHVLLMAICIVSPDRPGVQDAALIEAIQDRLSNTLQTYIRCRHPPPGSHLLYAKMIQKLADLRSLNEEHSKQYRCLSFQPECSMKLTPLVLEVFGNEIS
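VDR–SRC2-3 interaction, FP format. Cmpds 23 nl via pintool, brief spin, 2 h ambient incubation.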
Sfp PPTase inh – Sfp phosphopantetheinyl transferase inhibition. 310,000 compounds, 3.5% hits. Q9F4F7. Biochemical Sfp PPTase activity, qHTS. Potency, µM, for inactives: largest response in the series, negative = inhibition, hits mostly inhibitors. AID 1490;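 also: the enzyme is Sfp with the accession as filed and its product quenches rhodamine fluorescence; potency is read from the fitted curve at half-maximal effect; 0% = enzyme reaction without inhibitor and -100% = no enzyme wells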
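Buffer: 50 mM Hepes-Na pH 7.6, 10 mM MgCl2, 0.01% Nonidet P-40, 0.01% BSA. Enzyme 15 nM, pre-exposed to compound 15 min; substrates then added and fluorescence change tracked over 30 min.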
Mm-Cpn inhibitor – M. maripaludis TRiC chaperonin inhibition | Potency, µM (titrated, usually from 76.9 µM), inactives show at the top dose activity, negative = inhibition, hits mostly inhibitors | 330,000 compounds, 0.031% hits | AID 504842 | purified Mm-Cpn ATPase, ADP Transcreener TR-FRET; also: potency is read from the fitted curve at half-maximal effect; nearly all actives have a fitted effect of over 80% in size
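Measured: ADP formation by purified Mm-CPN. Conditions: 25 nM protein, 10 uM ATP, Tris pH 7.4 with Mg2+, K+ and DTT, 37°C for 30 min. Detection: Transcreener HTRF after 30 min at room temperature.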
CCT modulator – modulators of cytosolic chaperonin (CCT/TRiC) activity. activity change, % (no concentration beside the values), hits read low. 360,000 compounds, 0.3% hits. purified chaperonin ATPase assay, HTRF ADP detection, 30 min. AID 651819; in the data active = activity change below about -30%
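We incubate TRiC, 40 or 20 nM final, with library compounds at 76 uM and 10 uM ATP for 30 min at 37 °C. ADP formed is detected with Transcreener HTRF reagents after 30 min at room temperature.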
PLK1 PBD inh – PLK1 (human) polo-box domain binding inhibition; P53350; Potency, µM, inactives show max response, negative = inhibition, hits mostly inhibitors; 360,000 compounds, 2.8% hits; Plk1 PBD binding of FITC phosphopeptide, fluorescence polarization; also: potency is read from the fitted curve at half-maximal effect; series mostly up to about 57 µM; nearly all actives have a fitted effect of over 65% in size
The depositor's hits bear a star; ? = inconclusive; / = no result given; [ ] = another dose, or the depositor's remark. Unless noted, calls follow the shape of the dose curve; as a rule, active = well fitted curve in the direction sought with a large enough effect; inconclusive = small, poorly fitted or top-dose-only effect, or another doubt; inactive = no such curve, though single readings can be large; an effect the other way counts as inactive or inconclusive. Unless noted, % is scaled to controls: 0 for no effect and ±100 for the full control effect.

SMILES	G9a block	VDR inh	Sfp PPTase inh	Mm-Cpn inhibitor	CCT modulator	PLK1 PBD inh
O=C(COc1ccc2ccccc2c1)NCC(=O)N/N=C/c1ccco1	?	-4%	?	1%	-3	-11%
O=C(N/N=C1\CC2CC=CC12)c1ccccc1Cl (stereo unspecified)	-9%	-10%	11%	1%	-2	-2%
O=c1[nH]c2ccc(Cl)cc2c(-c2ccccc2)c1CN1CCOCC1	35µM*	?	-4%	0%	-5	?
COc1ccc(N2CC(NC(=O)C3CC3)CC2=O)cc1OC (stereo unspecified)	-1%[59 µM]	16%	/	/	/	/
CCOC(=O)c1cccc(NC(=O)c2oc3c(c2C)-c2nn(CC)cc2CC3)c1	-40%[59 µM]	-4%	/	/	/	/
O=C1NC(=O)C2C1C(c1cccs1)NN2Cc1ccccc1 (stereo unspecified)	50µM*	9%	-14%	-1%	-1	-9%
O=C(N/N=C\c1cccnc1)c1cc(-c2ccc(Cl)s2)[nH]n1	32µM*	4%	-19%	0%	0	?
N#Cc1c(Nc2ccccc2Cl)s[nH]c1=O	/	?	4µM*	-1%	-1	?
O=c1nc(Nc2cccc(Cl)c2)oc2cc(Cl)oc(=O)c12	50µM*	-15%	-3%	-8%	-3	?
CCOC(=O)c1c(NC(=O)C2=C(C)NC(=S)NC2c2ccc(F)cc2)sc(C)c1C (stereo unspecified)	22%[59 µM]	-13%	-11%	-14%	-5	?
O=C(O)CCn1cc(/C=C2\NC(=S)N(c3ccccc3)C2=O)c(-c2ccc(Br)cc2)n1	20µM*	-4%	12%	-1%	1	-13%
O=C(CSc1ncccc1-c1nc2ccccc2[nH]1)NCc1ccco1	10µM*	?	40µM*	-3%	-3	19µM*
COc1ccc(/C=N/N=C2/NC(=O)C(CC(=O)O)S2)cc1OCc1ccc(Cl)cc1 (stereo unspecified)	-7%	-20%	-3%	2%	-2	-21%
Cc1ccc[n+](/C(C(=S)NCc2ccco2)=C(/[O-])c2ccccc2Cl)c1	?	6%	45µM*	2%	-2	-2%
Nc1c(C(=O)NCCC2=CCCCC2)sc2ccc(S(=O)(=O)N3CCCCC3)cc12	?	4%	22%	-15%	2	-4%
CN1CCN(Cc2nc3ccccc3c(=O)n2Cc2nc(-c3cccc([N+](=O)[O-])c3)cs2)CC1	25µM*	-10%	-5%	1%	-2	27µM*
COc1ccc(/C=C/C2=CC3(C)CC2(C)C(c2ccc(OC)cc2)CC3=O)cc1 (stereo unspecified)	/	/	-24%	/	/	/
Cc1ccc(CNC(=O)C2c3ccccc3C(=O)N3CCc4ccccc4C23)o1 (stereo unspecified)	32µM*	?	14µM*	-9%	-2	-16%
FC(F)(F)c1ccccc1NC(=S)N/N=C1\CC2CC=CC12 (stereo unspecified)	18µM*	9%	-29%	1%	-1	?
CSc1ccccc1NC(=O)C1=CC(c2cccs2)=NS(=O)(=O)N1C	35µM*	-5%	-15%	2%	-1	?
COc1ccc(-n2c(N)c(C(=O)NCc3ccco3)sc2=S)cc1	?	-6%	4%	-13%	-3	-2%
O=C(CCNc1n[nH]c(=O)[nH]c1=O)N/N=C/c1ccc(Cl)cc1	1%	6%	14%	3%	1	-1%
COc1ccc(OC)c(-n2c(-c3cccc(O)c3)n[nH]c2=S)c1	1.3µM*	-24%	25µM*	-1%	-1	27µM*
CCOCCCn1c(=N)c(C(=O)NC2CCCCC2)cc2c(=O)n3ccccc3nc21	-32%[59 µM]	-7%	/	/	/	/
CN(Cc1ccccc1)C1=CC(=[N+]2CCCCC2)CC(C)(C)C1	32µM*	3%	-9%	2%	1	-1%
SMILES	G9a block	VDR inh	Sfp PPTase inh	Mm-Cpn inhibitor	CCT modulator	PLK1 PBD inh
CC1=C(C(=O)OCc2ccccc2)C(c2ccc([N+](=O)[O-])cc2)NC(=O)N1C (stereo unspecified)	1%	-11%	-3%	-2%	0	1%
c1ccc(-c2ccc3ccccc3n2)cc1	/	-19%	/	/	0	-15%
CC(=O)OCC(NC(=O)C1CCCN1C(=O)OC(C)(C)C)C1OC(n2cc(F)c(=O)[nH]c2=O)C(OC(C)=O)C1OC(C)=O (stereo unspecified)	/	-11%	8%	/	/	/
COc1ccc(OCC(=O)OCCNC(=O)c2cccnc2)cc1	32µM*	4%	-16%	1%	1	-12%
Cc1cccc(-n2c(=O)c3ccccc3n3c(=S)[nH]nc23)c1C	1.1µM*	6%	8%	0%	0	-15%
CCOc1ccccc1C1C(C#N)=C(N)SC(N)=C1C#N	?	?	45µM*	-7%	2	-12%
Cc1cc(C)nc(NS(=O)(=O)c2ccc(NC(=O)COc3ccc(Cl)cc3C)cc2)n1	10µM*	6%	/	/	/	/
Cc1[nH]c(=S)c(C#N)c(C)c1Cc1ccccc1	?	?	18µM*	-2%	0	0%
CCOC(=O)c1sc(N(Cc2ccccc2)C(=O)COC(=O)c2ccccc2O)nc1C	?	-14%	-17%	-3%	0	1%
Cc1ccc(OC(=O)c2cccc([N+](=O)[O-])c2)c(-n2nc3ccccc3n2)c1	21%[59 µM]	-5%	-28%	3%	-3	-9%
CC(C)Sc1nnc(NC(=O)c2ccco2)s1	25µM*	5%	-25%	-1%	-2	-29%
COc1ccc(N=C2NC(=O)C(CC(=O)NCCc3ccc(OC)c(OC)c3)S2)cc1 (stereo unspecified)	-31%	26%	5%	0%	1	2%
COc1cccc(CNC(=O)CSc2cc(C)[nH]c(=O)n2)c1	-3%[59 µM]	13%	/	/	/	/
CC1(Cn2ccnn2)[C@H](C(=O)O)N2C(=O)C[C@H]2S1(=O)=O (stereo partly specified)	22%[59 µM]	8%	4%	/	/	/
O=C(CSc1nnc(CNC(=O)c2ccco2)o1)Nc1ccccc1F	25µM*	-5%	40µM*	-4%	-4	21µM*
Cc1cccc(C2NC(=O)c3c(sc(C)c3C)N2)c1O (stereo unspecified)	4%[12.7 µM]	-2%	89µM*	-3%	1	-21%
CCc1ccc(NC(=O)c2cc3c(COC(C)=O)cnc(C)c3oc2=O)cc1	-4%[59 µM]	-2%	/	/	/	/
N#CC1=C2SCN(Cc3ccccc3)CN2C(=O)CC1c1cccs1 (stereo unspecified)	2µM*	?	1.1µM*	-16%	-1	24µM*
O=C(NCc1cccnc1)c1ccc(Cl)c(S(=O)(=O)N2CCCCCC2)c1	-1%	?	-9%	-5%	3	27µM*
CC(C)(C)c1ccc(C(=O)Nc2cc(-c3ccccc3)nn2-c2ccccc2)cc1	-2%[59 µM]	-5%	/	/	/	/
O=C(Nc1nnc(SCc2ccc(Cl)cc2)s1)c1ccco1	30%[12.7 µM]	?	6%	0%	0	3µM*
CN(C)S(=O)(=O)c1cccc(NC(=O)COC(=O)c2ccc3ccccc3n2)c1	/	-7%	/	1%	0	10%
CCCNC(=O)CN1C(=O)NC(CC)(c2ccc(F)cc2)C1=O (stereo unspecified)	19%	3%	19%	1%	-1	-13%
Cc1ccc(C(=O)N2CCN(c3ccc(NC(=O)COc4ccccc4C)cc3)CC2)cc1	40µM*	-3%	-18%	-3%	0	-2%
